# For some of these results: Potency and affinity values are given separately. Calls of active or inactive are those of the source.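 The calls were made as follows, unless noted: active = fluorescence ratio normalized to control raised more than 50% in primary screen plus both repeat runs; inactive = the rest.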
# What was measured:
# [1] = system: TRPC4 beta (transient receptor potential cation channel C4), mouse; assay: activators of mouse TRPC4 channel, confirmation, cell-based, Fluo4 calcium, HEK293 TRPC4beta/mu-opioid, duplicates, 10 µM (AID 2426); conditions: Fluo4 calcium fluorescence, at 10 µM; hits give high values;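 as to activation: percent rise of integrated ratio over buffer wells lacking compound which define 0%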
# [2] = system: transient receptor potential cation channel C4 beta (TRPC4), mouse; assay: activators of mouse TRPC4 channel, confirmation, cell-based, second round, Fluo4, HEK293 TRPC4beta/mu-opioid, 1 µM (AID 2461;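 active = primary screen active and over 50% activation in each of two duplicate runs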;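 as to activation: 0% = wells without test compound as baseline of integrated fluorescence ratio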); conditions: Fluo4 calcium fluorescence, at 1 µM; hits give high values
# [3] = system: TRPC4 (transient receptor potential cation channel C4 beta), mouse; assay: positive allosteric modulators of mouse TRPC4, confirmation, cell-based, second round, Fluo-4, HEK293 TRPC4beta/mu-opioid, 1 µM (AID 2554;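 active = primary screen hit whose fluorescence ratio, in both repeats, exceeds the weak agonist control mean by 3 SD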); conditions: DAMGO EC20, Fluo-4 calcium flux, at 1 µM; hits give high values
# [4] = system: TRPC4 beta (transient receptor potential cation channel C4), mouse; assay: positive allosteric modulators of mouse TRPC4, confirmation, cell-based, Fluo-4, HEK293 TRPC4beta/mu-opioid (AID 2555;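 active = primary screen hit whose calcium fluorescence ratio, in both repeats, exceeds the weak agonist control mean by 3 SD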); conditions: DAMGO EC20, Fluo-4 calcium flux, at 10 µM; hits give high values
# [5] = target: Short transient receptor potential channel 4 (Mus musculus) (UniProt Q9QUQ5); assay: inhibitors of mouse TRPC4 channel, confirmation, cell-based, Fluo4, HEK293 TRPC4beta/mu-opioid (AID 2636;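 active = calcium signal cut by more than 3 SD below the full-agonist control yet still positive, in both repeats and the earlier primary screen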); conditions: DAMGO, Fluo4 calcium flux, at 10 µM; hits give high values
# Chain of Short transient receptor potential channel 4 (Mus musculus) (Q9QUQ5 whole entry, looked up): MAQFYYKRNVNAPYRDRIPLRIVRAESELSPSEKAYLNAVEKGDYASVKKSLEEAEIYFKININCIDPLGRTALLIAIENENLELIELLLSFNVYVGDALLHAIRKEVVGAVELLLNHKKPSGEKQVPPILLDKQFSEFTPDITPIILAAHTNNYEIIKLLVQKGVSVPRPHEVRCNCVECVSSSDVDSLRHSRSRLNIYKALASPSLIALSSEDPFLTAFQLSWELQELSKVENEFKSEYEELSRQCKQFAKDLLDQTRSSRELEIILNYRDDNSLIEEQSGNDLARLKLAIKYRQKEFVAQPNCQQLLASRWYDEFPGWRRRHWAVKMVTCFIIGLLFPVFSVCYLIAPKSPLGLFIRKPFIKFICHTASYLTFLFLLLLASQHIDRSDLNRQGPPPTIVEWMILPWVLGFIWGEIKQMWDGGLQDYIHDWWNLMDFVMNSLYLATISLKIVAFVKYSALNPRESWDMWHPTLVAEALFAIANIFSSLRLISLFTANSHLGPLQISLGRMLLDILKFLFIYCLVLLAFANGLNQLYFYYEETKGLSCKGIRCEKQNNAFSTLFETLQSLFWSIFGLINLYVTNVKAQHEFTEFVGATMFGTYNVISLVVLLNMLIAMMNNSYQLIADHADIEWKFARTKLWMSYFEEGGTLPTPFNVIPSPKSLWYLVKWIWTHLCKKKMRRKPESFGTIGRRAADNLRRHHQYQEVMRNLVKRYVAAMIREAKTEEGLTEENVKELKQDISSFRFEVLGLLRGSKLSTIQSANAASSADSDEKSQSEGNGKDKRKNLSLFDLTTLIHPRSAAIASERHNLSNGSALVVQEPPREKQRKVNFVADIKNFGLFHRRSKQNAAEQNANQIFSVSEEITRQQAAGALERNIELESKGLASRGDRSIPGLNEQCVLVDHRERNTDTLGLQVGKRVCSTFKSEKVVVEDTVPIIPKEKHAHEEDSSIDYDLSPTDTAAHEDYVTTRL
# [6] = target: Short transient receptor potential channel 4 (Mus musculus) (UniProt Q9QUQ5); assay: inhibitors of mouse TRPC4 channel, confirmation, cell-based, second round, Fluo4, HEK293 TRPC4beta/mu-opioid, 1 µM (AID 2637;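 active = calcium signal ratio cut to more than 3 SD under the fully stimulated control mean yet still positive, in both repeats and the primary screen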); conditions: Fluo4 calcium flux, DAMGO, at 1 µM; hits give high values
# [7] = target: Short transient receptor potential channel 4 (Mus musculus) (UniProt Q9QUQ5); assay: TRPC4 positive allosteric modulators, dose response, cell-based, HEK293 TRPC4/mu-opioid, Fluo-4 calcium, EC20 DAMGO (AID 434941;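 active = earlier screen potentiator hit that boosts the TRPC4 ion channel at some dose, with a dose response; inactive = no potentiation, no dose response, or not a prior hit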;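 also: calcium entry triggered by an EC20 dose of DAMGO at the co-expressed mu-opioid receptor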)
# [8] = target: Short transient receptor potential channel 4 (Mus musculus) (UniProt Q9QUQ5); assay: mouse TRPC4 channel inhibitors, dose response, cell-based, HEK293 TRPC4/mu-opioid, Fluo-4 calcium (AID 434942;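 active = primary screen inhibitor hit that blocks the TRPC4 channel at some tested dose, yielding a dose curve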)
# [9] = target: Short transient receptor potential channel 6 (Mus musculus) (UniProt Q61143); assay: inhibition of mouse TRPC6 channel, confirmation, selectivity assay for TRPC4 inhibitor project, cell-based, HEK293, membrane potential dye, duplicate (AID 434948;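 active = active in primary screen and both duplicates, each dropping signal beyond three positive-control SD with fluorescence still positive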); conditions: HEK293 TRPC6, membrane potential dye fluorescence, at 10 µM, stimulated with maximal-effect acetylcholine; hits give high values
# Chain of Short transient receptor potential channel 6 (Mus musculus) (Q61143 whole entry, looked up): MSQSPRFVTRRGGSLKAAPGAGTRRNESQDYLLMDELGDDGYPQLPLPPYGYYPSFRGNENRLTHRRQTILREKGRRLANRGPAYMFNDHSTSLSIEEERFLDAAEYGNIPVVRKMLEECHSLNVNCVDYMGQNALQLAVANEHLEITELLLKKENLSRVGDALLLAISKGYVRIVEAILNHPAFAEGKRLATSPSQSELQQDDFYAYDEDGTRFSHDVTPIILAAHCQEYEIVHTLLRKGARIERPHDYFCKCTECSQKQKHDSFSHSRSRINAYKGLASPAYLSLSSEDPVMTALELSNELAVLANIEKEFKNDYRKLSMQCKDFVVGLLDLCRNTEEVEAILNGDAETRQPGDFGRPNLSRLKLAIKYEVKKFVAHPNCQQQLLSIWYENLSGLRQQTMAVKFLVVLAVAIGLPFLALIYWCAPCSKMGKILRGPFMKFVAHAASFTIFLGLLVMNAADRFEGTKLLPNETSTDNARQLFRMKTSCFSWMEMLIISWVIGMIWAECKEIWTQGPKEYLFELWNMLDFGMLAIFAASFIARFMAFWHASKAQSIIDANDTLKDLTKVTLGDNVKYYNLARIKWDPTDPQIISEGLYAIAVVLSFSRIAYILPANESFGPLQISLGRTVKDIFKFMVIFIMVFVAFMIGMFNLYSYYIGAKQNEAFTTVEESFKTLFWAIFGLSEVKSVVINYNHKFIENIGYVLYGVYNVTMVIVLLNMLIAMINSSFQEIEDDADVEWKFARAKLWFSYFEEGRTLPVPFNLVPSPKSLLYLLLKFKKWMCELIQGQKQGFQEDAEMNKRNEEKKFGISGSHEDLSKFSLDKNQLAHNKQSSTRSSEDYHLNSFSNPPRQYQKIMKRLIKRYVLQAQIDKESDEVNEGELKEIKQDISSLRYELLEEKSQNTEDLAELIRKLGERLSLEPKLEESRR
# [10] = target: Short transient receptor potential channel 6 (Mus musculus) (UniProt Q61143); assay: activation of mouse TRPC6 channel, confirmation, selectivity assay for TRPC4 activator project, cell-based, HEK293, membrane potential dye, duplicate (AID 434950;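 active = membrane potential signal rise above negative control mean plus 3 SD in both duplicates, also active in the earlier TRPC4 screen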;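 as to activation: 0% = buffer only wells and 100% = acetylcholine maximal-effect wells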); conditions: HEK293 TRPC6, membrane potential fluorescence, at 10 µM; hits give high values
# [11] = target: Short transient receptor potential channel 6 (Mus musculus) (UniProt Q61143); assay: TRPC6 potentiation by TRPC4 potentiator hits, confirmation, selectivity assay for TRPC4 potentiator project, HEK293 cells, membrane potential dye, duplicate (AID 434952;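 active = compound raising the membrane signal above positive-control mean plus 3 SD in both repeats, and a primary screen hit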); conditions: HEK293 TRPC6, membrane potential dye fluorescence, at 10 µM, maximal acetylcholine added after compound; hits give high values
# [12] = target: Short transient receptor potential channel 4 (Mus musculus) (UniProt Q9QUQ5); assay: calcium flux activators in TRPC4/5HT1a cells, counter-screen for TRPC4 activator project, cell-based, second counter screen, HEK293 TRPC4/5HT1a, Fluo-4 (AID 434977;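 active = calcium signal rise above buffer-control mean plus 5 SD in both duplicates, and also a hit in the primary screen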;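 as to activation: plate controls were assay buffer for no effect and maximal serotonin response for full effect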); conditions: Fluo-4 calcium flux, at 10 µM; hits give high values
# [13] = calcium flux inhibitors in TRPC4/5HT1a cells, confirmation, counter-screen for TRPC4 inhibitor project, cell-based, second counter screen, HEK293 TRPC4/5HT1a, Fluo-4 (AID 434978;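 active = primary screen active whose calcium signal fell more than 3 SD beyond the full-serotonin control mean in both duplicate plates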;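 also: serotonin given first at submaximal then at maximal dose after compound preincubation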); conditions: Fluo-4 calcium flux, at 10 µM, serotonin added to trigger calcium flux; hits give high values
# [14] = system: TRPC4 (mouse), co-expressed with 5HT1a in HEK293; assay: calcium flux potentiators in TRPC4/5HT1a cells, confirmation, counter-screen for TRPC4 potentiator project, cell-based, second counter screen, HEK293 TRPC4/5HT1a, Fluo-4 (AID 434979;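 active = signal rise over 3 SD above mean of control wells given weak agonist, in both repeats and first screen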); conditions: Fluo-4 calcium flux, at 10 µM, serotonin added at its EC20 dose; hits give high values
# [15] = calcium flux activation in mu-opioid HEK293 cells, confirmation, counter-screen for TRPC4 activator project, cell-based, HEK293 mu-opioid receptor line (AID 449723;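 active = hit in primary screen, with calcium signal over 5 SD above buffer well mean in both duplicates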;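 also: counter screen cells carry the mu-opioid receptor alone and lack TRPC4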); conditions: Fluo-4 calcium fluorescence, at 10 µM; hits give high values
# [16] = calcium flux enhancement in mu-opioid HEK293 cells, confirmation, counter-screen for TRPC4 allosteric potentiator project, cell-based, HEK293 mu-opioid receptor line (AID 449724;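 active = calcium signal rise more than 3 SD above the low-dose agonist control mean, in both duplicate plates and the primary screen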); conditions: Fluo-4 calcium flux, at 10 µM, compound added before EC20 DAMGO stimulus; hits give high values
# [17] = thallium flux activation in parental CHO cells, counter-screen for KCNQ1 potentiator project (AID 493006;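 active = duplicate-averaged activation above buffer control mean plus 5 SD of those controls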;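 also: fluorescence ratio of max minus min over baseline after K+ and Tl+ depolarization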); conditions: parental CHO-K1 cells, FluxOR thallium flux, at 10 µM; hits give high values
# [18] = target: Potassium voltage-gated channel subfamily KQT member 1 (Homo sapiens) (UniProt P51787); assay: KCNQ1 potassium channel potentiators, confirmation, FluxOR thallium flux, CHO cells, duplicates (AID 493007;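 active = potentiation averaged over duplicate wells exceeding buffer-only control mean by more than 3 SD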;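 also: 0% = buffer-only wells and 100% = R-L3 activator control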); conditions: KCNQ1 cell line, FluxOR thallium flux fluorescence, at 10 µM; hits give high values, % of reference activator effect, buffer zero
# Chain of Potassium voltage-gated channel subfamily KQT member 1 (Homo sapiens) (P51787 whole entry, looked up): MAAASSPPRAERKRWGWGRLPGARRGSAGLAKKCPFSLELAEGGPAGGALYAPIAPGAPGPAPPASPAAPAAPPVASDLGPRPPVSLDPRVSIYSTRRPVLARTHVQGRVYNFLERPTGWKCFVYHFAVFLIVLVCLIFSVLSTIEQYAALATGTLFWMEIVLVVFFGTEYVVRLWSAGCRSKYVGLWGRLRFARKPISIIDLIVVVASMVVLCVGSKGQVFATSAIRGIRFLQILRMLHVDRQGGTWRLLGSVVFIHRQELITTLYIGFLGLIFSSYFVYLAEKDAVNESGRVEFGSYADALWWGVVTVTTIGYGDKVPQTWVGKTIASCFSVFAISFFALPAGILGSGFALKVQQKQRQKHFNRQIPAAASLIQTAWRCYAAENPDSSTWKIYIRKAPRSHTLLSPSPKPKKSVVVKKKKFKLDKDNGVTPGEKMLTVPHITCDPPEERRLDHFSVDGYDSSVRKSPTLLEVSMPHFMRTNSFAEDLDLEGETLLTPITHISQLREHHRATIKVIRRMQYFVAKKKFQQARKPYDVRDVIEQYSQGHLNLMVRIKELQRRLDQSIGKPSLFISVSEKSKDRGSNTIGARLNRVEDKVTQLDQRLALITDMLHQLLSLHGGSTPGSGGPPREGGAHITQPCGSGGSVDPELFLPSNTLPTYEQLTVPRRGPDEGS
# [19] = target: Potassium voltage-gated channel subfamily KQT member 2 (Rattus norvegicus) (UniProt O88943); assay: rat KCNQ2 channel potentiation, selectivity assay for KCNQ1 potentiator project, KCNQ2-CHO-K1 cells (AID 493009;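 active = mean duplicate potentiation above the buffer control mean plus 5 SD of buffer wells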;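 also: assay conditions were tuned for KCNQ1 rather than KCNQ2 modulators; signal is max minus min fluorescence divided by baseline after thallium stimulus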); conditions: FluxOR thallium flux fluorescence, at 10 µM; hits give high values, scaled: buffer 0, activator control 100
# Chain of Potassium voltage-gated channel subfamily KQT member 2 (Rattus norvegicus) (O88943 whole entry, looked up): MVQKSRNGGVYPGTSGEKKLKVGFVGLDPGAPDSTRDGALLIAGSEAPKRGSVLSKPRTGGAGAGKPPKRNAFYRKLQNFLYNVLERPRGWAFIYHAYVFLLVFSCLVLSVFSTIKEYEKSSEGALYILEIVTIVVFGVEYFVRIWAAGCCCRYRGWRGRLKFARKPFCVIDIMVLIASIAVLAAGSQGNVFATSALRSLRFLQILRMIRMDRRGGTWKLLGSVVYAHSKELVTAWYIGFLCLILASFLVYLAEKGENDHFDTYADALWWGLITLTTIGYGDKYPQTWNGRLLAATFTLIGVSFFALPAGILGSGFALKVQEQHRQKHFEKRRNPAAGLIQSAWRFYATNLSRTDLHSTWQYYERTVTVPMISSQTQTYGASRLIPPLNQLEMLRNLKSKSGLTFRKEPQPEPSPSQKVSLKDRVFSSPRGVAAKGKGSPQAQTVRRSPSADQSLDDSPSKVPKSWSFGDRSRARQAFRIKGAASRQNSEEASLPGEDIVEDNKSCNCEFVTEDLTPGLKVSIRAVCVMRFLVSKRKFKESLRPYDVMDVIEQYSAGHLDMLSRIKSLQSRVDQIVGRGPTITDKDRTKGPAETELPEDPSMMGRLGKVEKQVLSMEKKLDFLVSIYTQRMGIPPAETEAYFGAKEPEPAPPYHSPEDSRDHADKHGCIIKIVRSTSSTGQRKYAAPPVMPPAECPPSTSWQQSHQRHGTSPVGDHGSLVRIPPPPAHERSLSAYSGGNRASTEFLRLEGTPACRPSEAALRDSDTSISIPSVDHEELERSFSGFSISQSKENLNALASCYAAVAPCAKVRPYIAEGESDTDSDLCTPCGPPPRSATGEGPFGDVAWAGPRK
# [20] = target: Potassium voltage-gated channel subfamily KQT member 1 (Homo sapiens) (UniProt P51787); assay: KCNQ1 channel current potentiators, confirmation, orthogonal assay for KCNQ1 potentiator project, IonWorks patch clamp, KCNQ1-CHO cells (AID 493184;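 active = current rise at least 3 SD above the untreated control mean in each of two repeat wells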;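 as to current potentiation: percent change of the same well's current before compound addition so 0% = no change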); conditions: automated patch clamp current, at 10 µM; hits give high values
smiles,measurement,setting,value
CC1(c2ccc(Cl)cc2Cl)OCC(Cn2ccnc2)O1 (configuration not stated),activation,[1],89% (active)
same,outcome,[2],inactive
same,outcome,[3],inactive
same,outcome,[4],inactive
same,outcome,[5],inactive
same,outcome,[6],inactive
same,outcome,[7],inactive
same,outcome,[8],inactive
same,outcome,[9],inactive
same,activation,[10],48.5% (active)
same,outcome,[11],inactive
same,activation,[12],19.9% (active)
same,outcome,[13],inactive
same,outcome,[14],inactive
same,outcome,[15],inactive
same,outcome,[16],inactive
CC(=O)Nc1ccc(CN2CCCC(C(=O)c3ccc(C(F)(F)F)cc3)C2)cc1 (configuration not stated),activation,[1],358% (active)
same,activation,[2],86% (active)
same,outcome,[3],inactive
same,outcome,[4],inactive
same,outcome,[5],inactive
same,outcome,[6],inactive
same,outcome,[7],inactive
same,outcome,[8],inactive
same,outcome,[9],inactive
same,activation,[10],37.5% (active)
same,outcome,[11],inactive
same,activation,[12],40.5% (active)
same,outcome,[13],inactive
same,outcome,[14],inactive
same,outcome,[15],inactive
same,outcome,[16],inactive
CC(=O)Nc1ccc(CN2CCCC(C(=O)c3cccc(C(F)(F)F)c3)C2)cc1 (configuration not stated),activation,[1],96% (active)
same,outcome,[2],inactive
same,outcome,[3],inactive
same,outcome,[4],inactive
same,outcome,[5],inactive
same,outcome,[6],inactive
same,outcome,[7],inactive
same,outcome,[8],inactive
same,outcome,[9],inactive
same,activation,[10],29.5% (active)
same,outcome,[11],inactive
same,outcome,[12],inactive
same,outcome,[13],inactive
same,outcome,[14],inactive
same,outcome,[15],inactive
same,outcome,[16],inactive
CC(C)(C)c1ccccc1NC(=O)NC1CCN(Cc2c(F)cccc2Cl)CC1,activation,[1],121% (active)
same,outcome,[2],inactive
same,outcome,[3],inactive
same,outcome,[4],inactive
same,outcome,[5],inactive
same,outcome,[6],inactive
same,outcome,[7],inactive
same,outcome,[8],inactive
same,outcome,[9],inactive
same,activation,[10],36% (active)
same,outcome,[11],inactive
same,activation,[12],71.5% (active)
same,outcome,[13],inactive
same,outcome,[14],inactive
same,outcome,[15],inactive
same,outcome,[16],inactive
CCOC(=O)C1(CCc2ccccc2)CCN(Cc2c(O)cccc2OC)CC1,activation,[1],83% (active)
same,outcome,[2],inactive
same,outcome,[3],inactive
same,outcome,[4],inactive
same,outcome,[5],inactive
same,outcome,[6],inactive
same,outcome,[7],inactive
same,outcome,[8],inactive
same,outcome,[9],inactive
same,activation,[10],92.5% (active)
same,outcome,[11],inactive
same,outcome,[12],inactive
same,outcome,[13],inactive
same,outcome,[14],inactive
same,outcome,[15],inactive
same,outcome,[16],inactive
CCCC(=O)NC(C)C(c1cccs1)N1CCN(c2ccccc2)CC1 (configuration not stated),outcome,[1],inactive
same,outcome,[2],inactive
same,outcome,[3],inactive
same,outcome,[4],inactive
same,outcome,[5],inactive
same,outcome,[6],inactive
same,outcome,[7],inactive
same,outcome,[8],inactive
same,outcome,[9],inactive
same,activation,[10],38.5% (active)
same,outcome,[11],inactive
same,outcome,[12],inactive
same,outcome,[13],inactive
same,outcome,[14],inactive
same,outcome,[15],inactive
same,outcome,[16],inactive
O=C(c1sc2ccccc2c1Cl)N(Cc1ccco1)C1CCS(=O)(=O)C1 (configuration not stated),activation,[1],198% (active)
same,outcome,[2],inactive
same,outcome,[3],inactive
same,outcome,[4],inactive
same,outcome,[5],inactive
same,outcome,[6],inactive
same,outcome,[7],inactive
same,outcome,[8],inactive
same,outcome,[9],inactive
same,activation,[10],57.5% (active)
same,outcome,[11],inactive
same,outcome,[12],inactive
same,outcome,[13],inactive
same,outcome,[14],inactive
same,outcome,[15],inactive
same,outcome,[16],inactive
COC(=O)c1ccccc1N=Nc1c(N)[nH][nH]c1=O,activation,[1],87% (active)
same,outcome,[2],inactive
same,potentiation,[3],69% (active)
same,potentiation,[4],54% (active)
same,outcome,[5],inactive
same,outcome,[6],inactive
same,outcome,[7],inactive
same,outcome,[8],inactive
same,outcome,[9],inactive
same,outcome,[10],inactive
same,outcome,[11],inactive
same,activation,[12],51.2% (active)
same,outcome,[13],inactive
same,potentiation,[14],46.3% (active)
same,outcome,[15],inactive
same,outcome,[16],inactive
CCCN(CCC)CCCNC(=O)C1CCN(S(=O)(=O)c2cccc3nsnc23)CC1,activation,[1],145% (active)
same,activation,[2],95% (active)
same,outcome,[3],inactive
same,outcome,[4],inactive
same,outcome,[5],inactive
same,outcome,[6],inactive
same,outcome,[7],inactive
same,outcome,[8],inactive
same,outcome,[9],inactive
same,outcome,[10],inactive
same,outcome,[11],inactive
same,activation,[12],54.7% (active)
same,outcome,[13],inactive
same,outcome,[14],inactive
same,outcome,[15],inactive
same,outcome,[16],inactive
CN1CCN(c2ccc(C(F)(F)F)cc2NC(=O)Nc2ccccc2)CC1,activation,[1],103% (active)
same,outcome,[2],inactive
same,potentiation,[3],24% (active)
same,outcome,[4],inactive
same,outcome,[5],inactive
same,outcome,[6],inactive
same,outcome,[7],inactive
same,outcome,[8],inactive
same,outcome,[9],inactive
same,outcome,[10],inactive
same,outcome,[11],inactive
same,activation,[12],28.6% (active)
same,outcome,[13],inactive
same,potentiation,[14],33.3% (active)
same,outcome,[15],inactive
same,outcome,[16],inactive
Cc1cccc(C(=O)NC(=S)NNC(=O)c2cccs2)c1,activation,[1],226% (active)
same,outcome,[2],inactive
same,outcome,[3],inactive
same,outcome,[4],inactive
same,outcome,[5],inactive
same,outcome,[6],inactive
same,outcome,[7],inactive
same,outcome,[8],inactive
same,outcome,[9],inactive
same,activation,[10],34.5% (active)
same,outcome,[11],inactive
same,activation,[12],125% (active)
same,outcome,[13],inactive
same,outcome,[14],inactive
same,activation,[15],67.1% (active)
same,outcome,[16],inactive
same,activation,[17],142% (active)
same,potentiation,[18],75% (active)
same,potentiation,[19],210% (active)
same,current potentiation,[20],22.2% (active)
Fc1ccc(C(c2nnnn2Cc2cccs2)N2CCN(C3CCCCC3)CC2)cc1 (configuration not stated),activation,[1],251% (active)
same,activation,[2],67% (active)
same,outcome,[3],inactive
same,outcome,[4],inactive
same,outcome,[5],inactive
same,outcome,[6],inactive
same,outcome,[7],inactive
same,outcome,[8],inactive
same,outcome,[9],inactive
same,activation,[10],60.5% (active)
same,outcome,[11],inactive
same,activation,[12],22.7% (active)
same,outcome,[13],inactive
same,outcome,[14],inactive
same,outcome,[15],inactive
same,outcome,[16],inactive
Cc1ccc(C(=O)NNC(=S)NC(=O)c2ccc(Cl)cc2)cc1,outcome,[1],inactive
same,outcome,[2],inactive
same,outcome,[3],inactive
same,outcome,[4],inactive
same,outcome,[5],inactive
same,outcome,[6],inactive
same,outcome,[7],inactive
same,outcome,[8],inactive
same,outcome,[9],inactive
same,activation,[10],29.5% (active)
same,outcome,[11],inactive
same,activation,[12],77.8% (active)
same,outcome,[13],inactive
same,outcome,[14],inactive
same,outcome,[15],inactive
same,outcome,[16],inactive
CCCOc1ccc(C(=O)NNC(=S)NC(=O)c2cccs2)cc1,activation,[1],104% (active)
same,outcome,[2],inactive
same,outcome,[3],inactive
same,outcome,[4],inactive
same,outcome,[5],inactive
same,outcome,[6],inactive
same,outcome,[7],inactive
same,outcome,[8],inactive
same,outcome,[9],inactive
same,outcome,[10],inactive
same,outcome,[11],inactive
same,activation,[12],71.2% (active)
same,outcome,[13],inactive
same,outcome,[14],inactive
same,activation,[15],22.6% (active)
same,outcome,[16],inactive
same,activation,[17],139% (active)
same,potentiation,[18],135% (active)
same,potentiation,[19],275% (active)
same,outcome,[20],inactive

# Reference: PubChem BioAssay
